Shiga inhibitor: blocks Shiga toxin action in Vero cells | 9.2% of 290,000 active | inhibition, % at 38.7 µM | Vero cells, Shiga toxin protein synthesis inhibition reporter; in the data active means inhibition mostly above about 28%, no sharp cut-off; inactive means mostly below about 43%; further: 0% is about no effect
Pf growth 48h: P. falciparum growth inhibition at 48 hours (one generation); P. falciparum luciferase growth in erythrocytes, 48 h; 5.9% of 310,000 active; Potency, µM (top dose mostly 28.7 µM), without a hit: top-dose activity change, negative = inhibition, usual class: inhibitors; further: potency means the concentration at half of the fitted maximal effect; on the % scale 0 is the no-effect control and ±100 the full control effect
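Luciferase-expressing parasites in RBCs, 2% Hct / 0.1% parasitemia final; RPMI 1640 + 0.5% Albumax; 37 C, 5% CO2, one generation; luminescence read-out, lower signal = inhibition.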
Pf growth 96h: P. falciparum growth inhibition at 96 hour, primary screen for plastid delayed-death inhibitors. P. falciparum luciferase reporter growth, 96 h. Potency, µM (series often up to 28.7 µM), for the others: at the highest dose activity change, negative = inhibition, usual class: inhibitors. 6.9% of 320,000 active. AID 504834; further: potency means the concentration at half of the fitted maximal effect; on the % scale 0 is the no-effect control and ±100 the full control effect
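Infected RBCs, 2% Hct / 0.05% parasitemia final; luciferase-reporter P. falciparum; cpd 96 h, 37 C, 5% CO2; luciferase detection reagent; luminescence.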
Cycloheximide cs: affects cycloheximide protein synthesis inhibition readout, counter-screen; max response, %; AID 2314; cell reporter, cycloheximide protein synthesis inhibition counterscreen; 12% of 300,000 active; in the data active means max response mostly above about 13%, no sharp cut-off; inactive means mostly below about 14%; further: read at 38.3 µM for the half of the compounds with a filed dose; 0% is about no effect
* marks the source's active call; other numbers are inactive results; [ ] = another dose, or the depositor's remark. An excerpt weighted towards active compounds, which were near 21% of everything screened. Unless noted, the call rests on the fitted dose curve; in most records, active means well fitted inhibition curve with a large enough effect; inconclusive means small, poorly fitted or top-dose-only effect, or another doubt; inactive means no such curve, though single readings can be large or run the other way.

For Cn1ccnc1SCC(=O)Nc1ccc2c(c1)OCO2 the results were Shiga inhibitor 68.6, Pf growth 48h 173.4%, Pf growth 96h 41.8% and Cycloheximide cs 41.0*.
`COc1cc2c(cc1OC)C(C(=O)Nc1ccc3c(c1)OCCO3)C1c3ccccc3CCN1C2=O` (stereo unspecified) gave Shiga inhibitor 13.7, Pf growth 48h -9.3%, Pf growth 96h 9.28µM* and Cycloheximide cs 0.6.
`CCNC(C(=O)c1c[nH]c2c(CC)cccc12)c1ccccc1` (stereo unspecified) gave Shiga inhibitor 23.3, Pf growth 48h inconclusive, Pf growth 96h inconclusive and Cycloheximide cs 11.5.
For O=[N+]([O-])c1cccc2ccc(N3CCOCC3)nc12 the results were Pf growth 48h 45.4%, Pf growth 96h inconclusive and Cycloheximide cs 11.4.
Screening Cc1ccc(S(=O)(=O)N2CCCN(C(=O)c3ccc(-n4nccc4C)cc3)CC2)cc1 returned Pf growth 48h inconclusive and Pf growth 96h -28.5%.
For CCc1ccc(-c2cc(C)no2)cc1S(=O)(=O)N1CCOc2ccccc21 the results were Shiga inhibitor 43.1, Pf growth 48h 8.28µM*, Pf growth 96h inconclusive and Cycloheximide cs 13.0.
Screening CC(C)Cc1cc(C(=O)NCc2ccco2)no1 returned Shiga inhibitor 52.2*, Pf growth 48h 135.6%, Pf growth 96h inconclusive and Cycloheximide cs 31.9*.
Screening O=C(O)COn1c(-c2ccc(Cl)cc2)nc2ccc(Cl)cc21 returned Shiga inhibitor 86.8*, Pf growth 48h 15.2%, Pf growth 96h 19.9% and Cycloheximide cs 15.4.
For Cc1ccc(N2C(=O)c3ccccc3C2Nc2ccccc2)nc1 (stereo unspecified) the results were Shiga inhibitor 30.1, Pf growth 96h 10.4µM* and Cycloheximide cs 9.8.
`CCC1CCCCN1C(=O)COC(=O)c1ccc(Br)o1` (stereo unspecified) gave Pf growth 48h -17.0% and Pf growth 96h inconclusive.
COc1ccccc1N1CCN(/N=C/c2cccc(Cl)c2)CC1 was read as Shiga inhibitor 151.4*, Pf growth 48h 110.0%, Pf growth 96h inconclusive and Cycloheximide cs 38.2*.
For CN(C)c1cccc(C(=O)Nc2cc(C(F)(F)F)ccc2-n2cnc3ccccc32)c1 the results were Shiga inhibitor -7.1, Pf growth 48h 11.7µM*, Pf growth 96h inconclusive and Cycloheximide cs -1.8.
`Cc1ccc2oc(-c3cccc(NC(=O)/C=C/c4cccc([N+](=O)[O-])c4)c3C)nc2c1` gave Shiga inhibitor 97.0*, Pf growth 48h inconclusive, Pf growth 96h 2.33µM* and Cycloheximide cs 57.3*.
For Cc1cc(C)c(O)c(-c2n[nH]c3c2C(c2cccc(O)c2)N(Cc2ccco2)C3=O)c1 (stereo unspecified) the results were Shiga inhibitor 4.7, Pf growth 48h -21.2%, Pf growth 96h -17.7% and Cycloheximide cs 4.2.
`O=C(NC1CCCCCC1)C1CCN(S(=O)(=O)c2c(Cl)cccc2Cl)CC1` gave Pf growth 48h inconclusive and Pf growth 96h -27.7%.
For CCCS(=O)(=O)c1nc(S(=O)(=O)c2ccc(C)cc2)c(NCCCN2CCCC2=O)s1 the results were Shiga inhibitor -10.1, Pf growth 48h -15.7%, Pf growth 96h 9.28µM* and Cycloheximide cs -1.4.
Screening CC(NC(=O)COc1cccnc1[N+](=O)[O-])c1ccc(Cl)cc1 (stereo unspecified) returned Shiga inhibitor -2.0, Pf growth 48h 12.5%, Pf growth 96h 9.0% and Cycloheximide cs -4.7.
`O=c1ccnc(Nc2ccc3c(c2)OCCO3)[nH]1` gave Shiga inhibitor 10.6, Pf growth 48h -6.5%, Pf growth 96h 90.8% and Cycloheximide cs 17.5.
`COc1ccccc1NS(=O)(=O)c1cc(C(=O)NCC(c2ccco2)N(C)C)ccc1C` (stereo unspecified) gave Pf growth 48h -18.8% and Pf growth 96h inconclusive.
O=c1c2ccccc2nnn1COc1cccc(Cl)c1 was read as Shiga inhibitor 124.0*, Pf growth 48h 97.4%, Pf growth 96h 82.9% and Cycloheximide cs 55.2*.
Screening Cc1ccc2ccccc2c1COC(=O)c1nonc1N returned Shiga inhibitor -12.3, Pf growth 48h -0.7% and Cycloheximide cs -1.8.
For CCN(CC(=O)NCc1ccc(Cl)cc1)C(=O)CN1C(=O)NC(CC)(c2ccccc2)C1=O (stereo unspecified) the results were Shiga inhibitor -11.8, Pf growth 48h -5.8%, Pf growth 96h -14.0% and Cycloheximide cs -2.6.
C/C(NCCN1CCOCC1)=C(\C#N)C(N)=O was read as Shiga inhibitor -2.8, Pf growth 48h 9.8%, Pf growth 96h 1.65µM* and Cycloheximide cs -6.8.
For COC(=O)c1ccc(COc2ccc(/C=N/N3CCN(C)CC3)cc2)cc1 the results were Shiga inhibitor 155.2*, Pf growth 48h 124.3%, Pf growth 96h 9.7% and Cycloheximide cs 55.6*.
`CCC(c1nnnn1Cc1cccs1)N1CCN(c2nc3ccccc3s2)CC1` (stereo unspecified) gave Shiga inhibitor 12.1, Pf growth 48h 9.28µM*, Pf growth 96h inconclusive and Cycloheximide cs -3.0.
C/C(=N/NC(=O)c1cc(-c2ccc(Br)s2)[nH]n1)c1ccco1 was read as Shiga inhibitor 7.4, Pf growth 48h -26.8%, Pf growth 96h -4.7% and Cycloheximide cs 15.7.
CN(C(=O)c1ccno1)c1nnc(-c2ccccn2)s1 was read as Shiga inhibitor 21.5, Pf growth 48h 37.1% and Cycloheximide cs 2.7.
`Cc1ccc(C(=O)Nc2cccc(N(C)S(C)(=O)=O)c2)cc1S(=O)(=O)Nc1ccccc1` gave Shiga inhibitor -6.9, Pf growth 48h 4.7%, Pf growth 96h inconclusive and Cycloheximide cs -1.8.
`Cc1ccc(NC(=O)c2cc(-c3cccs3)on2)cc1` gave Shiga inhibitor 130.6*, Pf growth 48h 145.2%, Pf growth 96h 12.0% and Cycloheximide cs 38.2*.
COc1cccc(NC(=O)C2CCN(S(=O)(=O)c3ccc4[nH]c(=O)ccc4c3)CC2)c1 was read as Shiga inhibitor -5.8, Pf growth 48h inconclusive, Pf growth 96h 9.28µM* and Cycloheximide cs -1.8.
`OC(CNCC1(N2CCCCC2)CCCCC1)COc1ccc(Cl)cc1Cl` (stereo unspecified) gave Shiga inhibitor -2.8, Pf growth 48h 3.29µM*, Pf growth 96h inconclusive and Cycloheximide cs -2.2.
`CC1(C)Cc2c(sc3c2c(=N)n(Cc2ccco2)c(=O)n3Cc2ccc(Cl)cc2)CO1` gave Shiga inhibitor 36.8, Pf growth 48h 5.22µM*, Pf growth 96h 10.4µM* and Cycloheximide cs -4.9.
`Nc1cccc2c1C(=O)N(C(=O)/C=C/c1cccc(Br)c1)C2=O` gave Shiga inhibitor 42.5*, Pf growth 48h 16.0%, Pf growth 96h 30.2% and Cycloheximide cs 40.1*.
For COc1cccc(-c2cc(C(=O)NCc3ccco3)no2)c1 the results were Shiga inhibitor 85.9*, Pf growth 96h inconclusive and Cycloheximide cs 50.2*.
O=C(Nc1ccc(Cc2ccncc2)cc1)c1cccc([N+](=O)[O-])c1 was read as Shiga inhibitor -23.3, Pf growth 48h 32.7%, Pf growth 96h -9.0% and Cycloheximide cs 23.0*.
COc1ccc(NS(=O)(=O)c2ccc3nc(COc4ccc(C#N)cc4)[nH]c3c2)cc1 was read as Shiga inhibitor -1.4, Pf growth 48h -16.2%, Pf growth 96h inconclusive and Cycloheximide cs 2.1.
`COc1ccc(S(=O)(=O)NCc2ccc3c(c2)OCO3)cc1C` gave Shiga inhibitor -16.3, Pf growth 96h 11.2% and Cycloheximide cs -0.5.
CC(C)CC(=O)NC(=S)N1CCN(c2ccc([N+](=O)[O-])cc2Cl)CC1 was read as Shiga inhibitor -3.5, Pf growth 48h -27.6%, Pf growth 96h inconclusive and Cycloheximide cs -3.2.

Bioassay records (PubChem BioAssay)
